A selection: hits, their analogues and other compounds. The true share with any hit is near 12%.
BAZ2B block = BAZ2B (human) inhibition. Q9UIF8. AlphaScreen BAZ2B-H3K14Ac peptide displacement. Potency, µM (highest dose often 114 µM), for inactives: at the highest dose activity change, negative = inhibition, actives largely listed as inhibitors. hit rate 4.4% among 360,000; note: % is set by controls: 0 for no effect and ±100 for the full control effect; nearly all actives have a fitted effect of over 60% in size
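In this displacement format the biotinylated H3(5-23) peptide acetylated at Lys14 serves as ligand at 50 nM, with BAZ2B at 50 nM in PBS pH 7.4 containing 0.01% Tween-20. Donor and acceptor beads are 10 ug/mL final.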
L3MBTL1 block = inhibitors of human L3MBTL1. hit rate 0.66% among 230,000. Q9Y468. Potency, µM (doses to about 57.1 µM), for the others: top-dose activity, negative = inhibition, hits mostly inhibitors. AID 485360. AlphaScreen L3MBTL1–H3K9me1 peptide binding; note: % is set by controls: 0 for no effect and ±100 for the full control effect; nearly all actives have a fitted effect of over 60% in size
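AlphaScreen proximity signal between nickel-chelate acceptor and streptavidin donor beads (final 10 ug/mL) reports binding of 50 nM L3MBTL1 to 75 nM biotin-H3 K9me1 peptide; complex incubated with compounds 30 min at room temperature; cefsulodin titration as control.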
HP1b chromo inh = HP1-beta chromodomain-methylated histone interaction inhibition; AlphaScreen HP1-beta / biotin-H3K9me3 peptide binding; Potency, µM (top dose mostly 114 µM), for inactives: at the top dose activity change, negative = inhibition, actives largely listed as inhibitors; hit rate 0.56% among 390,000; AID 540317; note: nearly all actives have a fitted effect of over 70% in size
Target sequence (P83916 whole entry, looked up): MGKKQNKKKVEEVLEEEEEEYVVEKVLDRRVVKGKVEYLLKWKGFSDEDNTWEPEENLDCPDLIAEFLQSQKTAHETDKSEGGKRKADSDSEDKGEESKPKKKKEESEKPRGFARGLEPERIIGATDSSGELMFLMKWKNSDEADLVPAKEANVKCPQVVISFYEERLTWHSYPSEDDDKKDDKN
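AlphaScreen: HP1-beta (50 nM) preformed 30 min with biotin-H3(1-18)K9me3 peptide (50 nM) in PBS pH 7.4, 0.01% Tween-20. Compound added for 30 min at RT, then streptavidin donor/nickel chelate acceptor beads (10 ug/mL) for 30 min.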
Sfp PPTase inh = inhibitors of Bacillus subtilis Sfp phosphopantetheinyl transferase | Biochemical Sfp PPTase activity, qHTS | Potency, µM, inactives show largest response in the series, negative = inhibition, hits mostly inhibitors | hit rate 3.5% among 310,000;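 note: the enzyme is Sfp with the accession as filed and its product quenches rhodamine fluorescence; 0% = enzyme reaction without inhibitor and -100% = no enzyme wells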
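Step 1, compound plus 15 nM Sfp-PPTase, 15 min, room temperature. Step 2, add rhodamine-CoA (5 uM) and BHQ-2-YbbR (12.5 uM). Step 3, read 525/598 nm fluorescence at 0 and 30 min.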
G9a block = blocks human histone lysine methyltransferase G9a; Potency, µM (titrated, usually from 102 µM), inactives show top-dose activity, negative = inhibition, actives largely listed as inhibitors; AID 504332; Q96KQ7; G9a H3K9 monomethylation, AlphaScreen, 2 h; hit rate 8.8% among 350,000; note: % is set by controls: 0 for no effect and ±100 for the full control effect; nearly all actives have a fitted effect of over 75% in size
Target sequence (Q96KQ7 913-1193 limits assumed): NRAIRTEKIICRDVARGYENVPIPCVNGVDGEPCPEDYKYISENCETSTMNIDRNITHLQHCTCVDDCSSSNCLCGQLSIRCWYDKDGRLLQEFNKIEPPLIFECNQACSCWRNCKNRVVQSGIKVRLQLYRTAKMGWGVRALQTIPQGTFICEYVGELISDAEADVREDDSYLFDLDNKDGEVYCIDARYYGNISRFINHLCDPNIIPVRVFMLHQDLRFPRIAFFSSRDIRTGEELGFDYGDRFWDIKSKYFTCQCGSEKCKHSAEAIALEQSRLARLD
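Quantitative HTS format: methyltransferase activity on a biotin-tagged H3K9 peptide is measured by AlphaScreen, using a rabbit anti-monomethyl-H3K9 antibody with streptavidin donor and anti-IgG acceptor beads. Final levels are 20 nM enzyme, 500 nM peptide, 20 uM SAM; 2 h RT.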
JMJD2A Tudor = inhibitors of human JMJD2A Tudor domain; O75164; AlphaScreen JMJD2A-Tudor / H3K4me3 peptide binding; Potency, µM (top dose mostly 114 µM), for inactives: at the highest dose activity change, negative = inhibition, most hits filed as inhibitors; hit rate 4.4% among 390,000; note: % is set by controls: 0 for no effect and ±100 for the full control effect; nearly all actives have a fitted effect of over 50% in size
* marks the source's active call; other numbers are inactive results; ! = not confirmed by another sample; [ ] = another dose, or the depositor's remark. Calls come from the whole dose curve; as a rule, active = well fitted curve in the direction sought with a large enough effect; inconclusive = small, poorly fitted or top-dose-only effect, or another doubt; inactive = no such curve, though single readings can be large; an effect the other way counts as inactive or inconclusive. Potency is the fitted concentration of half-maximal effect.

For CCOC(=O)c1cc(OC(=O)c2ccc(OC)c(OC)c2)n(-c2ccccc2)n1 the results were BAZ2B block -20%, HP1b chromo inh 31%, G9a block 6%[59 µM] and JMJD2A Tudor -20%.
CCc1ccccc1NC(=O)c1ccc2c(O)c(S(=O)(=O)c3ccc(OC)cc3)c(=O)[nH]c2c1 was read as BAZ2B block -10%, HP1b chromo inh -8%, Sfp PPTase inh 23%, G9a block -1%[59 µM] and JMJD2A Tudor 20µM*.
COCCN(C(=O)CSc1nnc(-c2ccncc2)n1C)c1c(N)n(CC(C)C)c(=O)[nH]c1=O was read as HP1b chromo inh 41% and JMJD2A Tudor -9%.
For O=C(NCc1ccccn1)c1nc(-c2cccs2)no1 the results were BAZ2B block 2%, L3MBTL1 block 6%, HP1b chromo inh 12%, Sfp PPTase inh 6%, G9a block 28µM* and JMJD2A Tudor -27%.
`CCN(CCCNC(=O)C1CCC(=O)N1Cc1ccccc1Cl)c1cccc(C)c1` (stereo not drawn) gave BAZ2B block inconclusive, HP1b chromo inh 1%, Sfp PPTase inh 0%, G9a block 45µM* and JMJD2A Tudor -30%.
CCCCN(c1ccccc1)c1ncnc2c1cnn2-c1ccc(Cl)cc1 was read as BAZ2B block 3%, HP1b chromo inh 26%, G9a block 17%[59 µM] and JMJD2A Tudor 19%.
For Cc1cc(-c2csc(N)n2)c(C)n1Cc1ccco1 the results were BAZ2B block inconclusive, HP1b chromo inh 5%, Sfp PPTase inh 50µM*, G9a block 18µM* and JMJD2A Tudor inconclusive.
`CCOc1ccc(Br)cc1C1C(C(=O)OC)=C(N)Oc2cc(N(C)C)ccc21` (stereo not drawn) gave BAZ2B block inconclusive, HP1b chromo inh inconclusive, Sfp PPTase inh 4%, G9a block inconclusive and JMJD2A Tudor 50µM*.
`CCn1nc(C)c2c(-c3ccccc3)cc(=O)n(C(C)C(=O)NCCC(C)C)c21` (stereo not drawn) gave BAZ2B block -2%, HP1b chromo inh -16%, G9a block 1%[59 µM] and JMJD2A Tudor -14%.
Screening CCCCC(OC(=O)CNC(=O)c1ccccc1)C(=O)Nc1cc(C(F)(F)F)ccc1Cl (stereo not drawn) returned JMJD2A Tudor -12%.
`CCc1sc2nc(SCC(=O)Nc3cc(C)on3)n(-c3cccc(OC)c3)c(=O)c2c1C` gave BAZ2B block inconclusive, L3MBTL1 block -9%, HP1b chromo inh 26%, Sfp PPTase inh 56µM*, G9a block -15% and JMJD2A Tudor -15%.
Screening Cc1cc(=O)oc2cc(OCC(=O)N3c4ccccc4CC3C)ccc12 (stereo not drawn) returned BAZ2B block 12%, L3MBTL1 block -2%, HP1b chromo inh 17%, Sfp PPTase inh -5%, G9a block -6%[59 µM] and JMJD2A Tudor -9%.
`COc1cc(OC)cc(C(=O)Nc2cc3c(cc2N2CCCC2)n(C)c(=O)c(=O)n3C)c1` gave BAZ2B block -4%, HP1b chromo inh 118%, G9a block inconclusive and JMJD2A Tudor -17%.
COc1ccc(-c2n[nH]c(=S)n2/N=C/C=C/c2ccccc2OC)cc1 was read as BAZ2B block -2%, L3MBTL1 block 3%, HP1b chromo inh 6%, Sfp PPTase inh -10%, G9a block 1.3µM* and JMJD2A Tudor 79µM*.
For COCCNC(=O)c1cnn(-c2ccc(C)cc2C)c1C1CCN(C(=O)OC(C)(C)C)CC1 the results were BAZ2B block 6%[57.1 µM], HP1b chromo inh 43%, G9a block -3%[59 µM] and JMJD2A Tudor -15%.
Screening O=c1cc(-c2cccc(F)c2)[nH]c2cc(Cl)ccc12 returned Sfp PPTase inh 7% and G9a block -5%.
CC(C)(C)c1cc(-c2n[nH]c(=S)n2-c2ccc(Cl)cc2)n[nH]1 was read as BAZ2B block inconclusive, L3MBTL1 block -8%, HP1b chromo inh -12%, Sfp PPTase inh inconclusive, G9a block inconclusive and JMJD2A Tudor 40µM*.
COc1cccc(CN(C)C(=O)c2cc(-c3ccc(OC)c(OC)c3)nc3ccccc23)c1 was read as BAZ2B block -9%, HP1b chromo inh 43%, Sfp PPTase inh 2% and JMJD2A Tudor -10%.
CC(=NCc1ccncc1)C1=C(O)c2ccccc2C1=O was read as BAZ2B block -29%, Sfp PPTase inh inconclusive and G9a block inconclusive.
`Cc1cc(C)cc(NC(=O)c2cccc(C(=O)Nc3cc(C)cc(C)c3)n2)c1` gave BAZ2B block inconclusive, L3MBTL1 block 22%, HP1b chromo inh 22%, Sfp PPTase inh 56µM*, G9a block inconclusive and JMJD2A Tudor 4.5µM*.
`CN(C)c1cccc(NC(=O)c2ccco2)c1` gave BAZ2B block inconclusive, HP1b chromo inh 15%, Sfp PPTase inh -3%, G9a block inconclusive and JMJD2A Tudor -24%.
`COC(=O)CSC1=C(C#N)C(=O)NC(c2ccccc2)S1` (stereo not drawn) gave BAZ2B block 50µM*, HP1b chromo inh 46%, Sfp PPTase inh 32µM*, G9a block inconclusive and JMJD2A Tudor inconclusive.
Screening Cc1cc2c(n1-c1ccc(C(=O)NCCc3ccc(Cl)cc3)cc1)CCC(C)C2 (stereo not drawn) returned BAZ2B block -8%, HP1b chromo inh 22%, G9a block -21%[59 µM] and JMJD2A Tudor -25%.
Screening COc1ccc(NC2CCCN(C(=O)c3ccc4[nH]c(C)c(C)c4c3)C2)cc1 (stereo not drawn) returned BAZ2B block 45µM*, HP1b chromo inh -14%, Sfp PPTase inh 0%, G9a block 40µM* and JMJD2A Tudor inconclusive.
`N#Cc1cccc(-c2cc(-n3ccnc3)ncn2)c1` gave Sfp PPTase inh -3%.
N=c1c[n+](N2CCOCC2)[n-]o1 was read as BAZ2B block 50µM*, L3MBTL1 block -6%, HP1b chromo inh 2%, Sfp PPTase inh -11%, G9a block 8.9µM*! and JMJD2A Tudor 56µM*.
`Cc1cccc(C2c3[nH]c4ccccc4c3CCN2C(=O)c2ocnc2C)n1` (stereo not drawn) gave BAZ2B block 79µM*, L3MBTL1 block -4%, HP1b chromo inh 6%, Sfp PPTase inh -12%, G9a block 32µM* and JMJD2A Tudor -32%.

Screening data as filed in PubChem.
